Measurements reported in PubChem BioAssay.

The molecules below were run against Torsin-1A (Homo sapiens) (UniProt O14656) (assay: torsin A binders from cell lysate, primary screen, small-molecule microarray, wild-type, 635/667 nm (AID 1149)). Conditions: COS7 hTOR1A-WT lysate, 635 nm fluorescence, higher = more signal.
Chain of Torsin-1A (Homo sapiens) (O14656 whole entry, looked up): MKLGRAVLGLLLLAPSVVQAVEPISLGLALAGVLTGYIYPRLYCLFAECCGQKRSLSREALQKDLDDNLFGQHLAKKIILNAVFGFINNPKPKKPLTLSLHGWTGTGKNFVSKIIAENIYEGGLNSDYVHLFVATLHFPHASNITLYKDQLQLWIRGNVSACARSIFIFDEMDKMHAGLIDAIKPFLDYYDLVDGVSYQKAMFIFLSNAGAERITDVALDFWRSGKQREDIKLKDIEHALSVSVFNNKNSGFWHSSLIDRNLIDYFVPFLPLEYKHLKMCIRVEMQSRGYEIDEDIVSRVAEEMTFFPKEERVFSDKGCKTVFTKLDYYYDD

Row | SMILES | composite z-score
1 | COCCOC(=O)N1C(=O)[C@@]2(c3ccccc31)[C@H](c1ccc(OCCO)cc1)N1[C@H](c3ccccc3)[C@H](c3ccccc3)OC(=O)[C@H]1[C@@H]2C(=O)N1CCCCCCC1 | 3.76
2 | CCCCCN1CC=CC23O[C@@H]4/C=C\CCC(C)OC(=O)C4[C@H]2C(=O)N(CCCCCCO)[C@@H]3C1=O (stereo not given in full) | -0.96
3 | COCCOC(=O)N1C(=O)[C@@]2(c3ccccc31)[C@H](c1ccccc1OCCO)N1[C@H](c3ccccc3)[C@H](c3ccccc3)OC(=O)[C@H]1[C@@H]2C(=O)N1CCCCCCC1 | 2.69
4 | C=C[C@@H](OC)[C@H](OC(=O)Nc1ccc(SC)cc1)c1ccc(OCCO)cc1 | 0.615
5 | COC(=O)[C@@]1(Cc2ccc(F)cc2)[C@H]2c3cc(C(=O)N(C)C)n(Cc4c(CO)[nH]cc(C)c4=O)c3C[C@H]2CN1C(=O)c1ccccc1 | 0.475
6 | Cc1ccccc1C(O)C1C=CC2C(=O)N(c3ccccc3)C(=O)C2N1Nc1ccc([N+](=O)[O-])cc1 (stereo not given) | 0.992
7 | COc1cc(NN2C(C(O)c3cc(OC)c(OC)c(OC)c3)C=CC3C(=O)N(c4ccccc4)C(=O)C32)cc(OC)c1OC (stereo not given) | -0.152
8 | C=CCC(OC(C)=O)[C@@H]1[C@@H](N(Cc2cccc3ccccc23)C(=O)c2cccc3ccccc23)c2cc(OCCCO)ccc2N1C(=O)c1ccc2ccccc2c1 (stereo not given in full) | 0.0265
9 | COC(=O)[C@@]1(Cc2ccccc2)[C@H]2c3cc(C(=O)N4CCCC4)n(CCSCCO)c3C[C@H]2CN1C(=O)c1ccccc1 | 0.424
10 | Cc1cccc([C@H]2C[C@H]3C(I)=C[C@@H]2C(=O)[C@]32CO2)c1 | -0.404
11 | O=C1C2C=CC(C(O)C=Cc3ccc([N+](=O)[O-])cc3)N(Nc3ccccc3)C2C(=O)N1c1ccccc1 (stereo not given) | -0.283
12 | CC(=O)NCCCC[C@@H]1NC(=O)[C@H]2C[C@@H](C(=O)NCCCCCNC(=O)CS)[C@@H](c3cccc(OCCO)c3)N2C1=O | 0.498
13 | C=C[C@H](C)[C@H](OC(=O)Nc1ccc(OC)cc1)c1ccc(OCCO)cc1 | 0.763
14 | CCOC(=O)C[C@H]1[C@H](OC(=O)c2ccc(C(=O)c3ccccc3)cc2)[C@@H](NC(=O)CC(C)C)c2cc(OCCCO)ccc2N1C(=O)Cc1ccc(OC)cc1 | 0.311
15 | Cc1ccccc1C(O)C1C=CC2C(=O)NC(=O)C2N1Nc1ccc(Cl)cc1Cl (stereo not given) | -0.192
16 | COc1cc2c(cc1O)C(c1ccc(CN3CCCC3)cc1)N(C)CC2 (stereo not given) | -0.508
17 | COc1ccc([Si](C)(C)[C@@H]2[C@@H](CCn3cc([C@H](O)c4ccccc4)nn3)O[C@]3(C(=O)N(Cc4cccc(N5C(=O)c6cccc7cccc5c67)c4)c4ccccc43)[C@H]2C)cc1 | -1.06
18 | CC(C)(C)OC(=O)CC[C@]1(C(=O)N2CCCCC2)COC(c2ccc(OCCCO)cc2)=N1 | 0.655
19 | COCCOC(=O)N1C(=O)[C@@]2(c3cc(C#CC4=CCCCC4)ccc31)[C@H](c1ccc(O)cc1)N1[C@H](c3ccccc3)[C@H](c3ccccc3)OC(=O)[C@H]1[C@@H]2C(=O)NC[C@H](O)c1ccccc1 | 0.184
20 | CN(C)CCCCCCNC(=O)[C@@H]1C[C@@H]2C(=O)N[C@@H](CCCCN)C(=O)N2[C@@H]1c1ccc(O)cc1 | 3.46
21 | Cc1ccc(N2C(=O)c3ccccc3[C@](C)(C(=O)NCc3ccccc3)[C@@H]2c2ccc(CO)cc2)nc1 | 0.197
22 | C=C[C@@H](C)[C@@H](OC(=O)Nc1ccc(SC)cc1)c1ccc(OCCO)cc1 | 0.495
23 | C=C(/C(=C/C[C@@H](OC(=O)c1ccncc1)c1cccc(OCCO)c1)c1cnc2ccccc2c1)C(C)C | 0.199
24 | O=c1cccc(-c2ccco2)o1 | 0.444
25 | O=C1C2C=CC(C(O)c3cc(C(F)(F)F)cc(C(F)(F)F)c3)N(Nc3ccccc3F)C2C(=O)N1c1ccccc1 (stereo not given) | -0.0067
26 | O=C(N1CCOCC1)[C@@]1(CCS(=O)(=O)c2ccccc2)N=C(c2ccc(OCCCO)cc2)O[C@H]1c1ccccc1 | 0.411
27 | COCCCNC(=O)[C@@]1(Sc2ccc(C)cc2)CC(=O)N(C(C)C)[C@@H]1c1ccc(CO)cc1I | 0.154
28 | C=C(C)[C@@H]1CC=C(C(O)C2C=CC3C(=O)N(c4ccccc4)C(=O)C3N2Nc2ccc(C#N)cc2)CC1 (stereo not given in full) | 0.202
29 | C=C(COC)/C(=C/C[C@@H](OC(=O)c1ccncc1)c1ccccc1OCCO)c1cc(C(=O)OC)ccc1OC | 0.758
30 | CC(C)C[C@@H]1NC(=O)[C@@H]2C[C@H](C(=O)NCCCCCC[N+](C)(C)C)[C@H](c3cccc(OCCO)c3)N2C1=O | -0.153
